HCV NS3h FP – HCV NS3 helicase inhibitors, primary screen, biochemical, fluorescence polarization, ChemBridge library; Hepatitis C virus NS3 helicase; NS3h Cy5-dT15 DNA binding; inhibition, % at 100 µM; 16,000 compounds, 1.6% hits; AID 687043, 2013;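 active means inhibition above the average over every tested compound plus 3 SD, cut at about 40% in these data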
Cy5 interf NS3h – Cy5 fluorescence quenchers or enhancers, artefact control for HCV NS3 helicase inhibitor project, biochemical, ChemBridge library, Cy5 readout; Cy5-dT15 DNA with NS3h, fluorescence interference; actives lie on both sides; signal over control mean, under 1 quenches; fluorescence interference ratio at 100 µM; 16,000 compounds, 6% hits;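 active means compound fluorescence over control fluorescence at most 0.8, a quencher, or at least a set upper limit, an enhancer; inactive means ratio between 0.8 and the set upper limit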
Of the large screens only hits and unclear results are named; the others gave an inactive call. Only some compounds are listed: those with a hit (about 6.8% of all), similar ones and a draw of the others.

CCc1ccc(S(=O)(=O)Nc2cc3c(C(=O)O)c(C)oc3c3ccccc23)cc1	Cy5 interf NS3h 0.72
Cc1cccc2c(C(=O)O)cc(C(=O)O)nc12	none
Cc1cc(NC(=O)c2ccc(Cl)c([N+](=O)[O-])c2)ccc1Br	none
C=CCN1C(=O)/C(=C\c2ccc(OC(=O)c3cccc(Br)c3)cc2)SC1=S	Cy5 interf NS3h 0.75
COc1cc(/C=C2\C(=O)N(c3ccc(S(N)(=O)=O)cc3)N=C2C)cc(Br)c1O	none
COc1ccc(OCC(=O)Nc2ccc(I)cc2Cl)cc1	none
CC(O)c1cccc(NC(=O)c2cnn3c2NC(c2ccco2)CC3C(F)(F)F)c1 (stereo unspecified)	Cy5 interf NS3h 0.494
COc1cc(NC(=O)c2nn3c(c2Br)NC(c2cccs2)CC3C(F)(F)F)cc([N+](=O)[O-])c1 (stereo unspecified)	none
Cc1ccccc1N1C(=O)/C(=C/c2cc(C)n(-c3cccnc3)c2C)C(=O)NC1=S	none
COc1ccc(C2CC(C(F)(F)F)n3ncc(C(=O)Nc4cc(Cl)ccc4O)c3N2)cc1OC (stereo unspecified)	none
O=C(NCCN1CCNCC1)C(=O)Nc1ccc(F)cc1	none
CCc1ccccc1NC(=O)CN(c1ccc(C)c(Cl)c1)S(C)(=O)=O	none
Cc1ccccc1NCn1c(=S)oc2ccccc21	Cy5 interf NS3h 0.65
Cc1cc(OCC(=O)Nc2ccc(F)c([N+](=O)[O-])c2)ccc1Cl	Cy5 interf NS3h 1.2
Cc1ccc2cc(C3CC(c4ccc(Br)cc4)=NN3C(=O)CCC(=O)O)c(=O)[nH]c2c1 (stereo unspecified)	none
O=C(Nc1cccc(Br)c1)c1cc([N+](=O)[O-])ccc1Cl	none
Cc1ccc(-c2nn(-c3ccccc3)cc2/C=N\O)o1	none
CC(=Nc1cccc2ccccc12)c1cc(Cl)ccc1O	none
CCC1=NN2C(=N)/C(=C/c3ccc(-c4cccc([N+](=O)[O-])c4)o3)C(=O)N=C2S1	none
O=C(c1ccc(F)cc1)c1ccc(NS(=O)(=O)c2ccc(Cl)cc2)cc1	Cy5 interf NS3h 1.21
CCc1cc2c(=O)c(-c3nc4ccccc4s3)coc2cc1OS(C)(=O)=O	none
CCOc1ccccc1NC(=O)c1c(NC(=O)c2cccs2)sc2c1CCCC2	HCV NS3h FP 41.3
CC(=O)Nc1cccc(-c2nc3ccccc3s2)c1	none
CCOc1cc(OCC)cc(C(=O)Nc2ccc(C)cc2)c1	none
CCN(CC)c1ccc(N2C(=O)/C(=C/c3ccc(Cl)cc3)SC2=S)cc1	none
CCOC(=O)C1=C(C)N=c2s/c(=C\c3sccc3C)c(=O)n2C1c1cccs1 (stereo unspecified)	none
COc1cc(NS(=O)(=O)c2ccc(NC(=O)c3c(F)cccc3F)cc2)ncn1	none
CS(=O)(=O)N(CC(=O)N1CCOCC1)c1ccc(Cl)cc1	none
O=C1C(=C/C(Br)=C/c2ccccc2)SC(=S)N1Cc1ccccc1	none
CCOC(=O)c1c(-c2ccccc2)oc2ccc(OCC(=O)C(C)(C)C)cc12	none
C=CCOc1c(I)cc(C=C2C(=O)NC(=S)NC2=O)cc1OCC	Cy5 interf NS3h 0.714
O=Cc1ccc(OC(=O)c2ccccc2I)cc1	Cy5 interf NS3h 0.7
CCOc1ccc(-c2cc(C)n3nc(C(=O)N(C)Cc4ccccc4)cc3n2)cc1	none
O=C1N/C(=N\N=C/c2ccccc2O)SC1Cc1ccccc1 (stereo unspecified)	none
O=C1NC(=O)C(=Cc2ccc(OCc3cccc4ccccc34)cc2)C(=O)N1	none
COc1ccc(OCCNc2cc(Cl)ccc2[N+](=O)[O-])cc1	none
O=C1NC(=O)/C(=C/c2ccc(OC(=O)c3ccccc3I)cc2)S1	none
O=C1C2C3CCC(O3)C2C(=O)N1c1cccc([N+](=O)[O-])c1 (stereo unspecified)	none
Clc1ccccc1Cc1noc(-c2ccccc2Cl)n1	none
COc1ccc(C2CC(C(F)(F)F)n3ncc(C(=O)O)c3N2)cc1OC (stereo unspecified)	none
CCC1=NN(C(=O)c2ccccc2)C(O)(c2ccc(Br)cc2)C1 (stereo unspecified)	Cy5 interf NS3h 0.763
COc1cc(/C=C2/C(=O)ON=C2c2ccc(Cl)cc2)ccc1O	none
CC(=O)c1ccc(NC(=O)c2cc3nc(-c4ccc(Br)cc4)cc(C(F)(F)F)n3n2)cc1	Cy5 interf NS3h 0.781
O=C(O)c1cccc2c(Br)ccc(C(=O)O)c12	Cy5 interf NS3h 0.68
CCOC(=O)c1ccc(N2NC(=O)/C(=C/c3cc(Br)ccc3O)C2=O)cc1	Cy5 interf NS3h 0.69
Cc1csc(-c2cc3ccc(O)c(CN4CC5(C)CC4CC(C)(C)C5)c3oc2=O)n1 (stereo unspecified)	none
Cc1cc2c(cc1Br)NC(=O)C2=O	Cy5 interf NS3h 0.76
CN(c1ccccc1)c1ccc(C=C2C(=O)NC(=O)NC2=O)cc1	HCV NS3h FP 45.9
O=C(c1cnn2c1NC(c1ccco1)CC2C(F)(F)F)N1CCN(Cc2ccccc2)CC1 (stereo unspecified)	Cy5 interf NS3h 0.7
COc1ccc(C(=O)Nc2ccc3oc(-c4ccccc4Cl)nc3c2)cc1Br	none
COc1ccc(CCNC(=O)COc2cccc3ccccc23)cc1	none
CCOC(=O)c1c(C)oc2c(Br)cc(NS(=O)(=O)c3ccccc3)cc12	none
CC(C)(C)C(=O)Nc1ccc(-c2nc3ccccc3o2)cc1	none
CCOc1cc(C=C2C(=O)NC(=S)NC2=O)cc(Br)c1OCCOc1ccccc1C	none
Cc1cccc(N2C(=O)/C(=C/c3ccc4c(c3)OCO4)SC2=S)c1C	Cy5 interf NS3h 0.77
O=c1[nH]c(=O)n(-c2cccc(C(F)(F)F)c2)c(O)c1C=C1C=CC=N1	none
Cc1cc(Nc2cc(Cl)cc(Cl)c2)n2ncnc2n1	none

Compound activity: PubChem BioAssay, Milwaukee Institute for Drug Discovery
